Measured values published in PubChem BioAssay AID1211 (NMMLSC, 2008).
Values without a mark were called inactive. Calls of active or inactive are those of the source. No rule for the calls is given here.

target: Estrogen receptor (Homo sapiens) (UniProt P03372); assay: ERalpha ligand binders by competition, primary screen, cell-based, Cos7 ERalpha-GFP, flow cytometry (AID 1211); conditions: fluorescent ligand competition, at 10 µM, hits give high values;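 also: 0% = DMSO vehicle wells and 100% = no E2-Alexa633 signal left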
Sequence (P03372 whole entry, looked up): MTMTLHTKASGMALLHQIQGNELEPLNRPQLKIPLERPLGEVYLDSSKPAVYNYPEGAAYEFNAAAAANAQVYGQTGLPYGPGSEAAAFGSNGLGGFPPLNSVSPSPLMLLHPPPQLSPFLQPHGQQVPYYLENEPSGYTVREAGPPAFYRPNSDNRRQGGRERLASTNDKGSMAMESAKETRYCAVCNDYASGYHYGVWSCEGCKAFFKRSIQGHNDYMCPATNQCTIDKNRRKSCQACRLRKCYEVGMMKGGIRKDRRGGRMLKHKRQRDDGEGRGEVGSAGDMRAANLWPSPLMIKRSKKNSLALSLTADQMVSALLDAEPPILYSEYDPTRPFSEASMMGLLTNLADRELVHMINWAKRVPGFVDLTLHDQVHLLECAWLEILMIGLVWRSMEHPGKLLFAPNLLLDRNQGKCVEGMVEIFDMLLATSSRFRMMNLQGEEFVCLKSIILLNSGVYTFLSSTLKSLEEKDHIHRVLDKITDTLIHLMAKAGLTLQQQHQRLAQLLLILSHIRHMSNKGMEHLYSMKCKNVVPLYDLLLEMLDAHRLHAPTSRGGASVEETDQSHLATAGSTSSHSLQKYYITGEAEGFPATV

For `O=c1cc(-c2ccccc2Cl)oc2c(Br)ccc(O)c12`, which inhibition of ligand binding is on record?
The inhibition of ligand binding was 27%.

Which inhibition of ligand binding does the source give for `C=C1C2C[C@H](O)C(C)(C)[C@@]2(O)[C@H](O)C[C@]23C[C@@](C)(O)[C@H](CC[C@H]12)[C@H]3O` (stereo partly specified) here?
The inhibition of ligand binding was 30%.

With `COc1ccc2[nH]c3c(c2c1)CCNC3=O` as the compound, how does the inhibition of ligand binding read?
The inhibition of ligand binding was 21%.

Which inhibition of ligand binding does the source give for `O=C(O)c1ccc2c(c1)C1C=CCC1C(c1cccc([N+](=O)[O-])c1)N2` (stereo unspecified) here?
The inhibition of ligand binding was 72% (active).

`Cc1nc(-c2ccc(O)c(O)c2)cs1` was tested. Which inhibition of ligand binding did it give?
Its inhibition of ligand binding is 17%.

`CCCCCCc1cc2c3c(c(=O)oc2cc1OCC(N)=O)CCC3` was tested. Which inhibition of ligand binding did it give?
Its inhibition of ligand binding is 3%.

How did the inhibition of ligand binding turn out when `CCCNC(=O)c1ccc2c(c1)C1C3CCC(C3)C1C(c1ccccc1)N2` (stereo unspecified) was run?
Its inhibition of ligand binding is 67% (active).

How did the inhibition of ligand binding turn out when `CC(=O)Oc1ccc(C2Nc3c(C(=O)O)ccc([N+](=O)[O-])c3C3C=CCC32)cc1` (stereo unspecified) was run?
Its inhibition of ligand binding is 85% (active).

How did the inhibition of ligand binding turn out when `O=c1c(C(c2ccc(O)cc2)c2c(O)nc3n(c2=O)CCS3)c(O)nc2n1CCS2` was run?
The inhibition of ligand binding was 7%.

How did the inhibition of ligand binding turn out when `CC1CCC2(C)c3[nH]c4ccccc4c3CCN2C1=O` (stereo unspecified) was run?
The inhibition of ligand binding was 0%.

For `COC(=O)c1ccc(OCc2c(C)noc2C)cc1`, which inhibition of ligand binding is on record?
Its inhibition of ligand binding is 22%.

With `CSCCC(NC(=O)c1ccco1)C(=O)OCC(=O)Nc1sccc1C#N` (stereo unspecified) as the compound, how does the inhibition of ligand binding read?
Its inhibition of ligand binding is 4%.

For `CC(Nc1ccc(N2CCNCC2)cc1[N+](=O)[O-])C12CC3CC(CC(C3)C1)C2` (stereo unspecified), which inhibition of ligand binding is on record?
Its inhibition of ligand binding is 5%.

With `Cc1nn(-c2ccc(Cl)cc2)c2sc(C(=O)N3CCN(c4ccccn4)CC3)cc12` as the compound, how does the inhibition of ligand binding read?
Its inhibition of ligand binding is 50%.

`COc1ccc(C2CC(=O)Nc3ccccc3S2(=O)=O)cc1OC` (stereo unspecified) was tested. Which inhibition of ligand binding did it give?
The inhibition of ligand binding was 0%.

With `CC(=O)N1c2ccc3ccccc3c2C2C=CCC2C1c1ccc(Br)cc1` (stereo unspecified) as the compound, how does the inhibition of ligand binding read?
The inhibition of ligand binding was 48%.
